Bioassay records: PubChem, University of Kansas High Throughput Screening Laboratory
In the library only some 3.5% were active in any assay of this set; here they are far more common.
Pf apPOL inh = Pf-apPOL inhibitors, biochemical, fluorescence. inhibition, % at 10 µM. 210,000 tested, 0.25% active. Recombinant Pf-apPOL, molecular beacon fluorescence, 1.5 h
mHTT-CaM PPI inh = mutant huntingtin-calmodulin interaction inhibitors – biochemical, AlphaScreen, primary screen | AlphaScreen His-mHTT/GST-CaM binding, luminescence | inhibition, % at 15 µM | 190,000 tested, 3.6% active;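 note: 0% = both proteins with DMSO and 100% = one protein alone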
* hit, by the source's call. Cut-off read from the data, not from the text of the source: active = inhibition above about 50%; inactive = the rest.

O=C(Nc1nc2ccccc2s1)C1CC(=O)N(c2ccc(Br)cc2)C1 (centres undefined) was read as Pf apPOL inh 0.6 and mHTT-CaM PPI inh 60.0*.
CCOC(=O)CCCNC(=O)O[C@@H]1C[C@H]2C[C@@H]1[C@H]1CCCCN1C2 was read as Pf apPOL inh -3.4 and mHTT-CaM PPI inh 84.7*.
For Cc1ccc(-n2nc3c(c2NC(=O)c2ccccc2F)CS(=O)(=O)C3)cc1 the results were Pf apPOL inh -5.5 and mHTT-CaM PPI inh -2.0.
O=C(CN1CCN(C(=O)Nc2ccc(Cl)cc2)CC1=O)NCc1ccccc1 was read as Pf apPOL inh 0.9 and mHTT-CaM PPI inh -4.5.
`Cc1ccc(N=Cc2cc(Br)cc(Cl)c2O)c(N)c1` gave Pf apPOL inh 4.4 and mHTT-CaM PPI inh 61.0*.
Screening CCOc1ccc(NC(=O)CN(C)S(=O)(=O)c2ccc3[nH]c4c(c3c2)CCCC4)cc1 returned Pf apPOL inh -1.9 and mHTT-CaM PPI inh 44.5.
C=CCn1c(SCC(=O)NCc2ccccc2)nc2scc(-c3cccs3)c2c1=O was read as Pf apPOL inh -3.1 and mHTT-CaM PPI inh -0.7.
For OC(C#CC1(O)CCCCC1)c1ccco1 (centres undefined) the results were mHTT-CaM PPI inh -2.2.
For c1cc(Nc2ncnc3sc4c(c23)CCC4)ccn1 the results were Pf apPOL inh 4.3 and mHTT-CaM PPI inh 3.6.
Screening Cc1ccc(-n2[nH]c(=O)c(C=c3c(C)c(C#N)c4nc5ccccc5n4c3=O)c2O)cc1C returned Pf apPOL inh -4.7 and mHTT-CaM PPI inh 46.0.
`CCN(CC)C(=NS(=O)(=O)c1ccc(C)cc1C)c1ccccc1` gave Pf apPOL inh -2.6 and mHTT-CaM PPI inh -1.0.
CC(C)c1ccc(NC(=O)C(c2ccccc2)N(C)C(=O)c2cnccn2)cc1 (centres undefined) was read as Pf apPOL inh -1.2 and mHTT-CaM PPI inh 20.0.
`COCC(C)NC(=O)c1cc(-c2cccc(Cl)c2)on1` (centres undefined) gave Pf apPOL inh -5.2 and mHTT-CaM PPI inh -9.0.
O=C(Nc1ccc(F)c(Cl)c1)N1CCc2nc(-c3ccccc3)ncc2C1 was read as Pf apPOL inh -11.9 and mHTT-CaM PPI inh -14.9.
`O=Nc1ccc(NOC(=O)/C=C/c2ccccc2)cc1` gave Pf apPOL inh -8.2 and mHTT-CaM PPI inh 73.0*.
Screening CN(Cc1ccccc1)Cc1ccc(O)cc1 returned Pf apPOL inh -0.9 and mHTT-CaM PPI inh -4.3.
For Oc1ccc(N=Cc2ccc(OCc3ccccc3)cc2)cc1 the results were Pf apPOL inh -0.1 and mHTT-CaM PPI inh 35.0.
Screening CC(=O)c1c(C(C)=O)c(C)n(-c2cc(Br)ccc2O)c1C returned Pf apPOL inh -1.1 and mHTT-CaM PPI inh 23.5.
`CSc1cccc(NC(=O)Cn2ccc3c(=O)[nH]ccc32)c1` gave Pf apPOL inh 18.6 and mHTT-CaM PPI inh 1.3.
`CN1C(=O)CC(C(=O)O)SC1=Nc1ccc(Br)cc1` (centres undefined) gave Pf apPOL inh 7.9 and mHTT-CaM PPI inh 2.0.
`O=C(O)c1ccc(O)c(C=Nc2ccc(Br)cc2)c1` gave Pf apPOL inh 0.1 and mHTT-CaM PPI inh 85.0*.
Screening CCc1ccc(S(=O)(=O)N=C2C=CC(=O)c3ccccc32)cc1 returned Pf apPOL inh -2.5 and mHTT-CaM PPI inh 93.0*.
Screening O=[N+]([O-])c1cccc(N=Cc2cccc([N+](=O)[O-])c2O)c1 returned Pf apPOL inh 0.5 and mHTT-CaM PPI inh 5.0.
CCOC(=O)CCc1c(C)n[nH]c1C was read as Pf apPOL inh -1.2 and mHTT-CaM PPI inh -0.6.
`CC(=O)NC(c1ccccc1Cl)c1cc(Cl)c2cccnc2c1O` (centres undefined) gave Pf apPOL inh 7.7 and mHTT-CaM PPI inh 95.0*.
`Cc1c(Cl)c(C)c([N+](=O)[O-])c(O)c1C=Nc1cccc(O)c1` gave Pf apPOL inh 1.3 and mHTT-CaM PPI inh 76.0*.
`Fc1ccc(-c2csc(Nc3ccc(Cl)cc3)n2)cc1` gave Pf apPOL inh -1.4 and mHTT-CaM PPI inh 97.1*.
CN(C)c1ccc(/C=C/C=C/c2cc[n+](C)cc2)cc1 was read as Pf apPOL inh -13.5 and mHTT-CaM PPI inh 60.0*.
Screening COc1ccc(CNC(=O)C2CCCN(c3nnc4cccc(C)n34)C2)cc1 (centres undefined) returned Pf apPOL inh 2.3 and mHTT-CaM PPI inh 8.5.
For CC(C)(C)c1ccc(C(=N)SC(C(=O)C(F)(F)F)c2ccccc2)cc1 (centres undefined) the results were Pf apPOL inh 0.5.
Screening O=c1cc(N2CCOCC2)[nH]n1-c1ccc([N+](=O)[O-])cc1 returned Pf apPOL inh 7.3 and mHTT-CaM PPI inh 37.0.
Screening COCCn1cc2c3c(cccc31)CN(C(=O)c1ccc(F)cc1)CC2 returned Pf apPOL inh -0.9 and mHTT-CaM PPI inh 64.2*.
